Measured values: PubChem BioAssay AID2242 (National Center for Advancing Translational Sciences (NCATS), 2010)
About 720 (0.36%) of roughly 200,000 compounds were called active. Roughly 8% stayed inconclusive and do not appear here. The call rests on the fitted dose curve; in most records, active means well fitted activation curve with a large enough effect; inconclusive means small, poorly fitted or top-dose-only effect, or effect the other way, or another doubt; inactive means flat fitted curve, though single readings scatter. This is one part of the list.

Target: Lysosomal alpha-glucosidase (Homo sapiens) (UniProt P10253)
Assay: qHTS Assay for Activators of Human alpha-Glucosidase as a Potential Chaperone Treatment of Pompe Disease; further: nearly all actives have a fitted effect of over 80% in size
Details: purified enzyme, 4-MU-alpha-glucoside fluorescence, 20 min; series mostly up to 76.9 µM
Outline: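 Compounds titrated up to 77 uM against 4 nM enzyme and 400 uM methylumbelliferyl substrate at room temperature, 20 min, pH 5.0. Basic stop, then 4-methylumbelliferone fluorescence (365/440 nm) normalized to no-enzyme and enzyme controls; Hill-equation AC50.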
Potency means the concentration at half of the fitted maximal effect.

Structure (SMILES) | Potency
CCCc1cc(=O)oc2c(CN3CCOCC3)c(O)ccc12 | 31.6 µM (active)
CCc1cc2c(CN3CCN(C)CC3)cc(=O)oc2cc1O | 35.5 µM (active)
O=C(O)C1C2C=CC(O2)C1C(=O)NCCCn1ccnc1 (configuration not stated) | 20 µM (active)
CCc1c(C)c2cc(Cl)c(O)c(CN(CC)CC)c2oc1=O | 35.5 µM (active)
COCc1cc(=O)n2c([nH]c3ccccc32)c1C#N | 35.5 µM (active)
CCC(C)n1c(-c2ccco2)nc2nc3ccccc3nc21 (configuration not stated) | 39.8 µM (active)
C=CCn1c(N)c(S(=O)(=O)c2cccs2)c2nc3ccccc3nc21 | 35.5 µM (active)
Nc1ccc(-c2nc3ccc(N)cc3o2)cc1 | 35.5 µM (active)
COC(=O)C1=CN(CC2CCCO2)C=C(C(=O)OC)C1c1ccsc1 (configuration not stated) | 35.5 µM (active)
CCOC(=O)c1cc(C(=O)OCC)c2ccccn2c1=O | 35.5 µM (active)
CCNc1cc2oc(=O)c(CN3CCOCC3)c(C)c2cc1C | 31.6 µM (active)
COCCn1c(N)c(C#N)c2nc3ccccc3nc21 | 35.5 µM (active)
N#Cc1c(C(F)(F)F)cc(-c2cccc(Cl)c2)[nH]c1=O | 39.8 µM (active)
COC(=O)C1=CN(CC2CCCO2)C=C(C(=O)OC)C1c1cc(OC)c(OC)c(OC)c1 (configuration not stated) | 35.5 µM (active)
CC(C)n1c(=NC(=O)c2ccco2)c(C#N)cc2c(=O)n3ccccc3cc21 | 31.6 µM (active)
CCOC(=O)c1cnc2c(-c3ccc(F)cc3)cnn2c1C(F)(F)F | 31.6 µM (active)
Cc1c(C#N)c(N)nc2c3c(sc12)NC(=O)CC3c1ccccc1 (configuration not stated) | 5.01 µM (active)
COc1ccccc1NC(=O)CSc1nc2c(sc3ccccc32)c(=O)n1CCN(C)C | 35.5 µM (active)
COc1ccccc1-c1cc(C(F)(F)F)c(C#N)c(=O)[nH]1 | 39.8 µM (active)
O=c1oc2c(CN3CCOCC3)c(O)c(Cl)cc2c2c1CCC2 | 35.5 µM (active)
COc1cccc(-c2nc(N3CCN(Cc4ccccc4)CC3)c3ccccc3n2)c1O | 39.8 µM (active)
COC(=O)C1=CN(CCCN2CCCC2=O)C=C(C(=O)OC)C1c1ccccc1C(F)(F)F | 28.2 µM (active)
Cc1ccc(Cc2c(C)c(C#N)c3[nH]c4ccccc4n3c2=O)cc1 | 35.5 µM (active)
COC(=O)c1cc2c(s1)-c1ccccc1OC2 | 35.5 µM (active)
COCCCNC(=O)CCC(=O)Nc1ccc2nc(N3CCOCC3)cc(C)c2c1 | 28.2 µM (active)

Structure (SMILES) | Potency
COCCn1c(=O)[nH]c2cc(C(=O)NC(C)C)ccc2c1=O | 35.5 µM (active)
CCc1cc2c(=O)c(Oc3ccccc3F)c(C)oc2c(CN(C)C)c1O | 35.5 µM (active)
Cc1ccc2nc3c(cc(C#N)c(=O)n3CC3CCCO3)c(=O)n2c1 (configuration not stated) | 3.98 µM (active)
CCOC(=O)c1cc2c(=O)n3ccccc3nc2n(CCCOC)c1=NC(=O)C(C)(C)C | 35.5 µM (active)
Cc1cc(=O)oc2c(CN(C)Cc3ccccc3)c(O)ccc12 | 35.5 µM (active)
CCN(CC)C(=O)c1cc2c(=O)n3ccccc3nc2s1 | 31.6 µM (active)
Cc1c(-c2cccc(NC(=O)c3ccco3)c2)nc2ncccn12 | 35.5 µM (active)
CCCn1c(=NC(C)=O)c(C(=O)OCC)cc2c(=O)n3ccccc3nc21 | 35.5 µM (active)
CSc1nnc(-c2cc3c(s2)-c2ccccc2CC3)o1 | 35.5 µM (active)
CNc1oc(/C=C/c2ccccc2)nc1C#N | 35.5 µM (active)
CCn1c(=N)c(C(=O)NCCCOC)cc2c(=O)n3cccc(C)c3nc21 | 28.2 µM (active)
O=C(c1cc2c(s1)-c1ccccc1OC2)N1CCc2ccccc2C1 | 35.5 µM (active)
CCCCc1cc(=O)oc2c(CN3CCCC3)c(O)c(Cl)cc12 | 31.6 µM (active)
O=C(Oc1ccc2c3c(c(=O)oc2c1)CCCC3)c1cccs1 | 35.5 µM (active)
CCSc1nnc(-c2cc3c(s2)-c2ccccc2CC3)o1 | 31.6 µM (active)
CC(=O)Nc1ccc(S(=O)(=O)NCC(=O)OCc2cc(=O)oc3ccc4ccccc4c23)cc1 | 35.5 µM (active)
Cc1ccc2nc3c(cc(C(=O)NCC4CCCO4)c(=N)n3CCCOC(C)C)c(=O)n2c1 (configuration not stated) | 31.6 µM (active)
CCOC(=O)/C(C#N)=C/c1cn(CCC(=O)O)nc1-c1ccc(Br)cc1 | inactive
COCCOC(=O)C1=C(C)NC2=C(C(=O)CC(C)(C)C2)C1c1cccnc1 (configuration not stated) | 35.5 µM (active)
CC(=O)Nc1nc2n(n1)C(c1ccc(Cl)cc1)C=C(C)N2 (configuration not stated) | 35.5 µM (active)
Cc1ccc(-n2c(=O)c(C#N)cc3c(=O)n4ccccc4nc32)cc1 | 25.1 µM (active)
O=C(O)c1cc(-c2ccc(Cl)s2)nc2ccccc12 | 35.5 µM (active)
CCN(CC)c1cc(C)c2cc(NC(=O)CNC(C)=O)ccc2n1 | 35.5 µM (active)
CCOC(=O)CC1C(=O)NCCN1C(=O)c1cc2c(=O)n3cccc(C)c3nc2s1 (configuration not stated) | 31.6 µM (active)
COCCn1c(N)c(C(=O)OCc2ccccc2)c2nc3ccccc3nc21 | 31.6 µM (active)

Structure (SMILES) | Potency
CCN1CCn2c3c(c4cc(Cl)ccc42)CCCC31 (configuration not stated) | 31.6 µM (active)
COc1cc2c(cc1/C=C/C(=O)O)OC(C)C2 (configuration not stated) | 39.8 µM (active)
Cc1c(C)c2cc(Cl)c(O)c(CN3CCN(C)CC3)c2oc1=O | 25.1 µM (active)
CN1CCc2c(sc3c2C(=O)NC(c2ccco2)N3)C1 (configuration not stated) | 31.6 µM (active)
O=c1c2ccccc2[nH]c2ccc(F)cc12 | 31.6 µM (active)
C=CCn1c(N)c(C(=O)OCCC)c2nc3ccccc3nc21 | 35.5 µM (active)
CCN(CC)CCCNC(=O)CCC(=O)Nc1ccc2nc(N3CCC(C)CC3)cc(C)c2c1 | 39.8 µM (active)
COC(=O)c1ccccc1NC(=O)/C=C/c1cc(OC)c(OC)c(OC)c1 | 35.5 µM (active)
CCOC(=O)c1c(C)nc(C)c(C(=O)OCC)c1-c1ccccc1 | 31.6 µM (active)
CCCCN(C)C(=O)CCC(=O)Nc1ccc2nc(N3CCOCC3)cc(C)c2c1 | 39.8 µM (active)
CC(=O)/C=C(\C)Nc1ccc(-c2cnc(-c3ccccc3)o2)cc1 | 39.8 µM (active)
Fc1ccc(CSc2nnc(-c3cc4c(s3)-c3ccccc3CC4)o2)cc1 | 28.2 µM (active)
COC(=O)C1=CN(Cc2cccs2)C=C(C(=O)OC)C1c1cccc(Cl)c1 | 35.5 µM (active)
COc1ccc2cc3cc(C(=O)NCCN4CCN(Cc5ccccc5)CC4)oc3nc2c1 | 28.2 µM (active)
CC1CN(C(=O)c2cc3c(=O)n4ccccc4nc3s2)CC(C)O1 (configuration not stated) | 35.5 µM (active)
N#Cc1c(NC2CCCCC2)nc(-c2ccco2)c2c1CCCC2 | 35.5 µM (active)
O=c1cccc2n1Cc1cc3ccccc3nc1-2 | 35.5 µM (active)
Nc1ccccc1-c1nnc(-c2ccc(-c3ccccc3)cc2)o1 | 35.5 µM (active)
COc1ccc(-c2cc(C(F)(F)F)n3nc(C(=O)NCCN4CCOCC4)cc3n2)cc1 | 44.7 µM (active)
CC(=O)Oc1ccc2c(C)cc(=O)oc2c1 | 35.5 µM (active)
CNc1nc(-c2ccccc2)cc(C)c1S(C)(=O)=O | 28.2 µM (active)
O=C(NC1CC1)c1cc2c(s1)-c1ccccc1OC2 | 35.5 µM (active)
COC(=O)c1ccc2nc(Nc3nc4ccc(F)cc4s3)sc2c1 | 12.6 µM (active)
CCCCCn1c(=NC(C)=O)c(C#N)cc2c(=O)n3ccccc3nc21 | 35.5 µM (active)
C=CCN(c1ccccc1)S(=O)(=O)c1cccc(C(=O)Oc2ccc3c(C)cc(=O)oc3c2)c1 | 35.5 µM (active)

Structure (SMILES) | Potency
c1ccc2c(N3CCOCC3)nc(N3CCOCC3)nc2c1 | 28.2 µM (active)
Cc1ccc(C2OC34CCCCCC3C(C#N)(C(=N)O4)C2(C#N)C#N)cc1 (configuration not stated) | 31.6 µM (active)
Cc1ccc2c(c1)c1ncnc(N3CCC4(CC3)OCCO4)c1n2C | 39.8 µM (active)
CCOC(=O)c1cnc2cc(C)ccn2c1=O | 35.5 µM (active)
CCCNC(=O)c1c(N)n(-c2cccc(OC)c2)c2nc3ccccc3nc12 | 35.5 µM (active)
CCCC(=O)Oc1ccc2c(C)cc(=O)oc2c1 | 35.5 µM (active)
COc1cccc(C(=O)Nc2cc(-c3cn4cccnc4n3)ccc2C)c1 | 35.5 µM (active)
O=c1oc2c(CN3CCCCC3)c(O)ccc2c2c1CCCCC2 | 35.5 µM (active)
CCOC(=O)c1cc2ccc(OC)cc2oc1=O | 31.6 µM (active)
O=C1NC(c2ccco2)Nc2sc3c(c21)CCN(Cc1ccccc1)C3 (configuration not stated) | 35.5 µM (active)
CCCCc1cc(=O)oc2c(CN(C)C)c(O)c(Cl)cc12 | 35.5 µM (active)
CC1CN(S(=O)(=O)c2cccc(-c3cn4cccnc4n3)c2)CC(C)O1 (configuration not stated) | 35.5 µM (active)
Cc1cc(C)[n+](-c2ccc(C(C)C)cc2)c2[nH]c(=O)[nH]c(=O)c12 | 35.5 µM (active)
CCn1cc(-c2ccnc3cc(C(=O)O)nn23)c(C)n1 | 39.8 µM (active)
CC(=O)Nc1c(OC(C)=O)ccc2c(C)cc(=O)oc12 | 35.5 µM (active)
COc1ccc(-n2c(N)c(C(=O)NCC3CCCO3)c3nc4ccccc4nc32)c(OC)c1 (configuration not stated) | 31.6 µM (active)
Fc1ccc(C2=NN(c3ccccc3)C(c3ccco3)C2)cc1 (configuration not stated) | 35.5 µM (active)
O=C(NCCN1CCOCC1)c1cc2c(=O)n3ccccc3nc2n1Cc1ccccc1 | 35.5 µM (active)
CCC(C)NC(=O)CCC(=O)Nc1ccc2nc(N3CCOCC3)cc(C)c2c1 (configuration not stated) | 35.5 µM (active)
Cc1cc(C)c2c(n1)nn1c(NCCOCCO)cc(C)nc21 | 35.5 µM (active)
Nc1c(Cl)cc(Cl)cc1C(=O)OCC(=O)NC1CC1 | 35.5 µM (active)
Cn1c(C(=O)NCC2CCCO2)cc2c(=O)n3ccccc3nc21 (configuration not stated) | 31.6 µM (active)
